# This excerpt belongs to a sample that is enriched for the strongest signals.
# Assays:
# Assay in all cases: glycan array binding signal (z-score within array); higher = stronger binding
# Details in all cases: glycan notation: IUPAC condensed, linker removed; mutation: D57L
# [1] = biological target: GlcNAc(b1-2)[GlcNAc(b1-4)]Man(a1-3)[GlcNAc(b1-4)][GlcNAc(b1-2)[GlcNAc(b1-6)]Man(a1-6)]Man(b1-4)GlcNAc(b1-4)GlcNAc
# Method in brief: (§1)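 Glycan array data were curated from 3228 arrays in the Consortium for Functional Glycomics database and kept only where the protein sequence was available. Glycan names were converted to IUPAC-condensed notation, and columns mapping to the same glycan were averaged. The binding signal is a within-array Z-score, averaged across arrays of the same protein sequence at different concentrations or buffers and across linkers. Negative Z-scores can be read as non-binding.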
# [2] = biological target: GlcNAc(b1-3)Gal(b1-4)GlcNAc(b1-2)Man(a1-3)[GlcNAc(b1-3)Gal(b1-4)GlcNAc(b1-2)Man(a1-6)]Man(b1-4)GlcNAc(b1-4)GlcNAc
# Method in brief: as §1
# [3] = biological target: GlcNAc(b1-3)Gal(b1-4)GlcNAc(b1-3)Gal(b1-4)GlcNAc(b1-3)Gal(b1-4)GlcNAc(b1-3)Gal(b1-4)GlcNAc(b1-2)Man(a1-3)[GlcNAc(b1-3)Gal(b1-4)GlcNAc(b1-3)Gal(b1-4)GlcNAc(b1-3)Gal(b1-4)GlcNAc(b1-3)Gal(b1-4)GlcNAc(b1-2)Man(a1-6)]Man(b1-4)GlcNAc(b1-4)[Fuc(a1-6)]GlcNAc
# Method in brief: as §1
# [4] = biological target: GlcNAc(b1-3)Gal(b1-4)GlcNAc(b1-3)GalNAc
# Method in brief: as §1
# GlcNAc(b1-3)Man = biological target: GlcNAc(b1-3)Man
# Method in brief: as §1
# [5] = biological target: GlcNAc(b1-4)Gal(b1-4)GlcNAc
# Method in brief: as §1
# Kdn(a2-6)Gal(b1-4)GlcNAc = biological target: Kdn(a2-6)Gal(b1-4)GlcNAc
# Method in brief: as §1
# Man(a1-2)Man(a1-3)Man = biological target: Man(a1-2)Man(a1-3)Man
# Method in brief: as §1
# Man(a1-3)[Man(a1-6)]Man = biological target: Man(a1-3)[Man(a1-6)]Man
# Method in brief: as §1
# [6] = biological target: Man(a1-3)[Man(a1-6)]Man(a1-6)[Man(a1-3)]Man
# Method in brief: as §1
# [7] = biological target: Man(a1-3)[Man(a1-6)]Man(b1-4)GlcNAc(b1-4)GlcNAc
# Method in brief: as §1
# [8] = biological target: Neu5Ac(a2-3)Gal(b1-3)GalNAc(b1-4)[Neu5Ac(a2-3)]Gal(b1-4)Glc
# Method in brief: as §1
# [9] = biological target: Neu5Ac(a2-3)Gal(b1-3)GlcNAc(b1-2)Man
# Method in brief: as §1
# [10] = biological target: Neu5Ac(a2-3)Gal(b1-3)GlcNAc(b1-2)Man(a1-3)[GlcNAc(b1-4)][Neu5Ac(a2-3)Gal(b1-3)GlcNAc(b1-2)Man(a1-6)]Man(b1-4)GlcNAc(b1-4)GlcNAc
# Method in brief: as §1
# [11] = biological target: Neu5Ac(a2-3)Gal(b1-3)GlcNAc(b1-6)GalNAc
# Method in brief: as §1
# [12] = biological target: Neu5Ac(a2-3)Gal(b1-3)GlcNAc6S
# Method in brief: as §1
# [13] = biological target: Neu5Ac(a2-3)Gal(b1-4)GlcNAc(b1-2)Man
# Method in brief: as §1
# [14] = biological target: Neu5Ac(a2-3)Gal(b1-4)GlcNAc(b1-3)Gal(b1-4)GlcNAc
# Method in brief: as §1
# [15] = biological target: Neu5Ac(a2-3)Gal(b1-4)GlcNAc(b1-3)Gal(b1-4)GlcNAc(b1-2)Man(a1-3)[Neu5Ac(a2-3)Gal(b1-4)GlcNAc(b1-3)Gal(b1-4)GlcNAc(b1-2)Man(a1-6)]Man(b1-4)GlcNAc(b1-4)GlcNAc
# Method in brief: as §1
# [16] = biological target: Neu5Ac(a2-3)Gal(b1-4)GlcNAc(b1-3)Gal(b1-4)GlcNAc(b1-3)Gal(b1-4)GlcNAc(b1-2)Man(a1-3)[Neu5Ac(a2-3)Gal(b1-4)GlcNAc(b1-3)Gal(b1-4)GlcNAc(b1-3)Gal(b1-4)GlcNAc(b1-2)Man(a1-6)]GalNAc
# Method in brief: as §1
# [17] = biological target: Neu5Ac(a2-3)Gal(b1-4)GlcNAc(b1-6)[Gal(b1-3)]GalNAc
# Method in brief: as §1
# [18] = biological target: Neu5Ac(a2-3)Gal(b1-4)[Fuc(a1-3)]GlcNAc(b1-6)[Neu5Ac(a2-3)Gal(b1-3)]GalNAc
# Method in brief: as §1
# Neu5Ac(a2-3)GalNAc = biological target: Neu5Ac(a2-3)GalNAc
# Method in brief: as §1
# [19] = biological target: Neu5Ac(a2-6)Gal(b1-4)GlcNAc(b1-3)[Neu5Ac(a2-6)Gal(b1-4)GlcNAc(b1-6)]GalNAc
# Method in brief: as §1
# [20] = biological target: Neu5Ac(a2-6)Gal(b1-4)GlcNAc6S
# Method in brief: as §1
# [21] = biological target: Neu5Ac(a2-6)GalNAc(b1-4)GlcNAc
# Method in brief: as §1
# [22] = biological target: Neu5Ac(a2-8)Neu5Ac(a2-3)Gal(b1-3)GalNAc(b1-4)[Neu5Ac(a2-3)]Gal(b1-4)Glc
# Method in brief: as §1
# [23] = biological target: Neu5Ac9Ac(a2-3)Gal(b1-4)GlcNAc
# Method in brief: as §1
# [24] = biological target: Neu5Gc(a2-6)Gal(b1-4)GlcNAc
# Method in brief: as §1
# [25] = biological target: Neu5Gc(a2-8)Neu5Gc(a2-3)Gal(b1-4)GlcNAc(b1-3)Gal(b1-4)GlcNAc
# Method in brief: as §1
binder,measurement,setting,value
PNGase F (Flavobacterium meningosepticum) (protein) GIPAPADNTVNIKTFDKVKNAFGDGLSQSAEGTFTFPADVTAVKTIKMFIKNECPNKTCLEWDRYANVYVKNKTTGEWYEIGRFITPYWVGTEKLPRGLEIDVTDFKSLLSGNTELKIYTETWLAKGREYSVDFDIVYGTPDYKYSAVVPVVQYNKSSIDGVPYGKAHTLALKKNIQLPTNTEKAYLRTTISGWGHAKPYDAGSRGCAEWCFRTHTIAINNSNTFQHQLGALGCSANPINNQSPGNWTPDRAGWCPGMAVPTRIDVLNNSLIGSTFSYEYKFQNWTNNGTNGDAFYAISSFVIAKSNTPISAPVVTNLDPHHHHHH,glycan array binding signal (z-score),[1],-0.146
same,glycan array binding signal (z-score),[2],0.239
same,glycan array binding signal (z-score),[3],0.677
same,glycan array binding signal (z-score),[4],0.274
same,glycan array binding signal (z-score),GlcNAc(b1-3)Man,2.62
same,glycan array binding signal (z-score),[5],-0.997
same,glycan array binding signal (z-score),Kdn(a2-6)Gal(b1-4)GlcNAc,0.05
same,glycan array binding signal (z-score),Man(a1-2)Man(a1-3)Man,-1.18
same,glycan array binding signal (z-score),Man(a1-3)[Man(a1-6)]Man,0.446
same,glycan array binding signal (z-score),[6],3.32
same,glycan array binding signal (z-score),[7],0.156
same,glycan array binding signal (z-score),[8],0.797
same,glycan array binding signal (z-score),[9],-0.518
same,glycan array binding signal (z-score),[10],0.012
same,glycan array binding signal (z-score),[11],0.237
same,glycan array binding signal (z-score),[12],1.09
same,glycan array binding signal (z-score),[13],3.1
same,glycan array binding signal (z-score),[14],-0.525
same,glycan array binding signal (z-score),[15],0.19
same,glycan array binding signal (z-score),[16],0.914
same,glycan array binding signal (z-score),[17],2.77
same,glycan array binding signal (z-score),[18],0.57
same,glycan array binding signal (z-score),Neu5Ac(a2-3)GalNAc,1.19
same,glycan array binding signal (z-score),[19],-0.712
same,glycan array binding signal (z-score),[20],0.924
same,glycan array binding signal (z-score),[21],-1
same,glycan array binding signal (z-score),[22],-0.06
same,glycan array binding signal (z-score),[23],-1.04
same,glycan array binding signal (z-score),[24],0.069
same,glycan array binding signal (z-score),[25],-0.629
